Molecules are shown by their SMILES. Where “and” joins values, the source holds several entries; their conditions need not be identical. Identical values can stand only once. Results filed as inconclusive are left out. Where a call stands in place of a potency, no number is given. Calls of active or inactive are those of the source. The call rests on the fitted dose curve; in most records, active means well fitted curve in the direction sought with a large enough effect; inconclusive means small, poorly fitted or top-dose-only effect, or another doubt; inactive means no such curve, though single readings can be large; an effect the other way counts as inactive or inconclusive.

A short description of assay [1]: qHTS for Inhibitors of the vitamin D receptor (VDR): Hit Validation using a Texas Red Assay (AID 602201). Further: potency means the concentration at half of the fitted maximal effect. Put shortly: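 Fluorescence polarization with 1.5 uM VDR-LBD, LG19078 and 7 nM Texas Red (final). After 2 hours at ambient temperature, read at Ex 595 nm/Em 615 nm.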
A general note: qHTS replaces the single test concentration by a dilution series.

Assay [2] in a line: qHTS for Inhibitors of Ubiquitin-specific Protease USP2a Using CHOP2 as the Reporter: K633 Counterscreen (AID 652168). Further: series mostly up to about 57 µM. Put shortly: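 Detection-system control: fluorescence of K48-linked DiUb-4IQF substrate (100 nM as added) tracked over time, Ex 525/Em 598, with pinned compounds and no enzyme, in pH 8 Tris buffer containing beta-mercaptoethanol and 0.05% Chaps.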
The nature of assay [3]: qHTS for Inhibitors of Ubiquitin-specific Protease USP2a Using CHOP2 as the Reporter: Cytotox Assay (AID 652170). Further: nearly all actives have a fitted effect of over 70% in size. Further: potency means the concentration at half of the fitted maximal effect. In short, it runs like this: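 Cytotoxicity read as ATP luminescence (CellTiter-Glo) after 72 hr compound treatment at 37 deg C. Cells: HCT116, 600/well in DMEM plus 10% FBS. Normalization between DMSO-treated cells and cell-free wells.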
Assay [4] addresses Ubiquitin carboxyl-terminal hydrolase 2 (Homo sapiens) (UniProt O75604). Nature of the assay: qHTS for Inhibitors of Ubiquitin-specific Protease USP2a Using CHOP2 as the Reporter: K484 Substrate (AID 652173).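 Further: cleavage of internally quenched K48 di-ubiquitin substrate measured as rising fluorescence over time; nearly all actives have a fitted effect of over 70% in size.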 Further: potency means the concentration at half of the fitted maximal effect. Put shortly: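 Kinetic fluorescence (Ex 525/Em 598) tracked cleavage of an internally quenched K48 di-ubiquitin substrate, added as a 100 nM solution. The enzyme was added as a 5 nM USP2 solution before compound pinning, with no-enzyme controls. Buffer: Tris pH 8, beta-mercaptoethanol, CHAPS.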

Assay [5] concerns the target Calcium and integrin-binding protein 1 (Homo sapiens) (UniProt Q99828). Nature of the assay: Primary qHTS for Identification of Calcium Integrin Binding Protein 1 (CIB1) Competitor (AID 1508620).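 Further: GST tagged CIB1 binding a fluorescein labelled alphaIIb integrin peptide tracer; top concentration of the series differs between compounds.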 In short, it runs like this:
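Fluorescence polarization competition: GST-tagged CIB1 (1 uM final) preincubated with compound 15 min at room temperature, then FITC-labelled alphaIIb peptide (100 nM final) added. After 15 min at room temperature, polarization read at Ex 480/Em 540.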

Calcium and integrin-binding protein 1 (Homo sapiens), sequence (Q99828 whole entry, looked up): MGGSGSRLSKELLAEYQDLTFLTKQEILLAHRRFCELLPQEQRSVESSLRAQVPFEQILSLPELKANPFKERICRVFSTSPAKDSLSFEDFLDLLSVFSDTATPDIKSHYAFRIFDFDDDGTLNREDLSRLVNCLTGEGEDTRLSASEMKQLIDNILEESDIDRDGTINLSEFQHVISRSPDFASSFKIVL
Ubiquitin carboxyl-terminal hydrolase 2 (Homo sapiens), sequence (O75604 whole entry, looked up): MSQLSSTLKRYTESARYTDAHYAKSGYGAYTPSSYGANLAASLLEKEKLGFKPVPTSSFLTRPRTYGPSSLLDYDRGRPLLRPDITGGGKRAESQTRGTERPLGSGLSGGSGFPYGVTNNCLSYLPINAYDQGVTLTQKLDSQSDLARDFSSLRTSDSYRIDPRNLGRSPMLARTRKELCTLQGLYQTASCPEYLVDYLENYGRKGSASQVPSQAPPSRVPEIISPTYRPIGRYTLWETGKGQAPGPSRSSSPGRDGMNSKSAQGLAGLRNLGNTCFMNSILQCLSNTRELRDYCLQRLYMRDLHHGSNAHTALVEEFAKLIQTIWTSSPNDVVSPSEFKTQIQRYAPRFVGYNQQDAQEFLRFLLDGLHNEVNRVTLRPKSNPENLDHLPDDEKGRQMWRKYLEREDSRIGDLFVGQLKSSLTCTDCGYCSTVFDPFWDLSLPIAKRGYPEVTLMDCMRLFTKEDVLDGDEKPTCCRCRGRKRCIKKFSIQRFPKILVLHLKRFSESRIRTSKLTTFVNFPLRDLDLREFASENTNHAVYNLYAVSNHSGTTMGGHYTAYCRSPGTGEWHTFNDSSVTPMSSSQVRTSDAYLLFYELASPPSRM

As to `O=C(Cc1ccccc1)Nc1sc2c(c1C(=O)Nc1ccc(Cl)cc1)CCCC2`, the Potency in assay [1] is 4.47 µM (active).
In the case of `Cc1ccc(S(=O)(=O)Nc2cnccc2C(=O)Nc2nc(-c3ccc(-c4ccccc4)cc3)cs2)cc1`, the outcome in assay [2] was inactive. Moreover, the Potency in assay [3] was 20.9 µM (active); in assay [4], 2.17 µM (active). Further, the Potency entry in assay [5] was “inactive”.
For `O=C(Nc1ccc([S+](=O)([O-])Nc2nccs2)cc1)c1ccn[nH]1`, the outcome in assay [2] was inactive. Also, the Potency entry in assay [3] and in assay [5] was “inactive” throughout.
As to `O=C(Nc1ccc([S+](=O)([O-])Nc2nccs2)cc1)C1CCNCC1`, the outcome in assay [2] was inactive. In addition, the Potency result in assay [3] and in assay [5] was “inactive” in each case.
For `Cc1ccc(S(=O)(=O)Nc2ccccc2C(=O)Nc2nc(-c3ccccc3)c(Br)s2)cc1`, in assay [2], the result was inactive. For the same compound, in assay [3], the Potency is 5.9 µM (active). Also, in assay [5], the Potency result was “inactive”.
For `O=C(Nc1ccc(S(=O)(=O)Nc2nccs2)cc1)c1cccnc1`, in assay [2], the compound was classed as inactive. In addition, the Potency entry in assay [3] and in assay [5] was “inactive” in each case.
In the case of `Cc1ccc(-c2cc(C(=O)Nc3ccc(-c4nn[nH]n4)cc3)c3ccccc3n2)cc1C`, in assay [2], the call was inactive. The Potency entry in assay [3] and in assay [5] was “inactive” throughout.
`Cc1ccc(S(=O)(=O)Nc2ccccc2C(=O)Nc2nc(-c3ccccc3)cs2)cc1`: the outcome in assay [2] was inactive. Besides, in assay [3], the Potency is 14.8 µM (active) and 11.8 µM (active). Further, in assay [5], the Potency entry is “inactive”.
`O=C(Nc1ccc(S(=O)(=O)Nc2nccs2)cc1)C1CC(OCc2ccccc2)C1` (configuration not stated): the call in assay [2] was inactive. In addition, the Potency result in assay [3] and in assay [5] was “inactive” throughout.
Regarding `CCOC(=O)C1CCC(C(=O)Nc2ccc([S+](=O)([O-])Nc3nccs3)cc2)CC1` (configuration not stated), the result in assay [2] was inactive. The Potency result in assay [3], in assay [4] and in assay [5] was “inactive” in each case.
In the case of `Cc1ccc(-c2csc(NC(=O)c3ccccc3NS(=O)(=O)c3ccc(C)cc3)n2)cc1`, in assay [2], the compound was classed as inactive. Also, in assay [3], the Potency was 16.6 µM (active). In addition, in assay [5], the Potency entry is “inactive”.
Consider `O=C(Nc1ccc(S(=O)(=O)Nc2nccs2)cc1)c1ccncc1`, for which the compound was called inactive in assay [2]. In addition, the Potency result in assay [3], in assay [4] and in assay [5] was “inactive” throughout.
With `Cc1ccc([S+](=O)([O-])n2cc(Cc3ccc(-c4ccccc4)cc3)c3ccccc32)cc1`, in assay [2], the compound was classed as inactive. Further, the Potency result in assay [3] and in assay [5] was “inactive” in each case.
Consider `CC1(C)CC(C(=O)Nc2ccc([S+](=O)([O-])Nc3nccs3)cc2)C1`, for which the call in assay [2] was inactive. Moreover, the Potency result in assay [3], in assay [4] and in assay [5] was “inactive” throughout.
As for `O=C(Nc1nc(-c2ccccc2)cs1)c1cccc(NS(=O)(=O)c2nccs2)c1`, the outcome in assay [2] was inactive. Also, the Potency entry in assay [3] and in assay [5] was “inactive” throughout. Further, the Potency in assay [4] was 17.2 µM (active).
`O=C(Nc1ccc(S(=O)(=O)Nc2nccs2)cc1)c1cccc2ccccc12`: the outcome in assay [2] was inactive. In addition, the Potency entry in assay [3] and in assay [5] was “inactive” each time. Besides, in assay [4], the Potency is 24.3 µM (active).
Consider `O=C(O)c1cccc(S(=O)(=O)Nc2nccs2)c1`, for which the compound was classed as inactive in assay [2]. The Potency result in assay [3], in assay [4] and in assay [5] was “inactive” in each case.
For the compound `Cc1ccc(-c2cc(C(=O)N3CC[S+](=O)([O-])CC3)c3ccccc3n2)cc1C`, the compound was classed as inactive in assay [2]. Further, the Potency result in assay [3] and in assay [5] was “inactive” each time.
Regarding `Cc1ccc(-c2cc(C(=O)NCC[S+](=O)([O-])O)c3ccccc3n2)cc1C`, the call in assay [2] was inactive. Besides, the Potency entry in assay [3], in assay [4] and in assay [5] was “inactive” in each case.
Regarding `CC(C)C1CCC(C(=O)Nc2ccc(S(=O)(=O)Nc3nccs3)cc2)CC1` (configuration not stated), the result in assay [2] was inactive. In addition, the Potency result in assay [3] and in assay [5] was “inactive” in each case. Moreover, the Potency in assay [4] is 10.9 µM (active).
In the case of `Cc1ccc(-c2cc(C(=O)Nc3ccccn3)c3ccccc3n2)cc1C`, the result in assay [2] was inactive. Further, the Potency result in assay [3] and in assay [5] was “inactive” each time.
`Cc1ccc(-c2cc(C(=O)N3CCCCC3)c3ccccc3n2)cc1C`: the outcome in assay [2] was inactive. The Potency result in assay [3] and in assay [5] was “inactive” throughout. Moreover, the Potency in assay [4] was 24.3 µM (active).
With `Cc1ccc([S+](=O)([O-])n2cc(-c3ccc(-c4ccccc4)cc3)c3ccccc32)cc1`, the outcome in assay [2] was inactive. Besides, the Potency result in assay [3], in assay [4] and in assay [5] was “inactive” throughout.
Turning to `Cc1ccc(S(=O)(=O)Nc2cnccc2C(=O)Nc2ccc(-n3cncn3)cc2)cc1`, the compound was called inactive in assay [2]. The Potency result in assay [3] and in assay [5] was “inactive” each time.
On to `Cc1ccc(-c2cc(C(=O)O)c3cccc(C)c3n2)cc1C`, for which the compound was called inactive in assay [2]. Further, the Potency entry in assay [3], in assay [4] and in assay [5] was “inactive” throughout.
`Cc1ccc(NC(=O)c2ccncc2NS(=O)(=O)c2ccc(C)cc2)cc1`: the compound was called inactive in assay [2]. Moreover, the Potency entry in assay [3] and in assay [5] was “inactive” in each case.
Take `O=c1[nH]c(CCl)nc2sc3c(c12)CCC3`: in assay [2], the outcome was inactive. In addition, the Potency in assay [3] is 14.8 µM (active). Moreover, the Potency result in assay [4] and in assay [5] was “inactive” in each case.

The values are drawn from PubChem BioAssay (NCATS).
